Measurements taken from ChEMBL document CHEMBL1961873, “Compounds: GSK PKIS; Assays: Nanosyn kinase panel” (2012).

biological target: Protein kinase C beta type (Homo sapiens) (UniProt P05771); conditions: at 1 µM;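 note: GSK PKIS screen, average inhibition of the PKC-beta2 splice variant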
Sequence (P05771 2-671 limits assumed): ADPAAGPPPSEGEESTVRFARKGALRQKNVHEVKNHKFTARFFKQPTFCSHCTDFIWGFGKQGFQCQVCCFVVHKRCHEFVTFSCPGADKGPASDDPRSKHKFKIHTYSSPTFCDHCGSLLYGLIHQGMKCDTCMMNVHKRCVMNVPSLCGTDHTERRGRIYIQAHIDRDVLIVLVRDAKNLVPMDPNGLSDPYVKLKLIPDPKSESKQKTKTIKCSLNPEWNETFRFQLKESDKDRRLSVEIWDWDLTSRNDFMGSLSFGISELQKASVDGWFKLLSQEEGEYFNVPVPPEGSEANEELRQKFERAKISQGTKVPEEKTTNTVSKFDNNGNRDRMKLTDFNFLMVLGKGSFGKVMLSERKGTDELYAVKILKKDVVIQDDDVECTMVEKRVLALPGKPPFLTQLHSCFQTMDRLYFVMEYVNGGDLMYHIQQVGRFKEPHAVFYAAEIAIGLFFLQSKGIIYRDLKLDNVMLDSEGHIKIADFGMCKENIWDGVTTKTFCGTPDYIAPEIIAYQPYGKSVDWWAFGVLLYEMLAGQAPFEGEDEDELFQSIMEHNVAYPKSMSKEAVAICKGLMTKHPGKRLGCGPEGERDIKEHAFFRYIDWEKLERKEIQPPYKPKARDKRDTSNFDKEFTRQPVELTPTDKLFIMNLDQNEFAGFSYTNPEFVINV

SMILES	inhibition [%]
CS(=O)(=O)CCNCc1nc(-c2ccc3ncnc(Nc4ccc(F)c(Cl)c4)c3c2)cs1	2.18
CS(=O)(=O)CCNCc1ccc(-c2ccc3ncnc(Nc4ccc(OCc5ccccc5)c(Cl)c4)c3c2)o1	0.08
COC(=O)Nc1nc2cc(Oc3cccc(NC(=O)Nc4cc(C(F)(F)F)ccc4F)c3)ccc2[nH]1	1.79

biological target: T1, Serine/threonine-protein kinase D1 (Homo sapiens) (UniProt Q15139); conditions: at 0.1 µM
T1 sequence (whole entry): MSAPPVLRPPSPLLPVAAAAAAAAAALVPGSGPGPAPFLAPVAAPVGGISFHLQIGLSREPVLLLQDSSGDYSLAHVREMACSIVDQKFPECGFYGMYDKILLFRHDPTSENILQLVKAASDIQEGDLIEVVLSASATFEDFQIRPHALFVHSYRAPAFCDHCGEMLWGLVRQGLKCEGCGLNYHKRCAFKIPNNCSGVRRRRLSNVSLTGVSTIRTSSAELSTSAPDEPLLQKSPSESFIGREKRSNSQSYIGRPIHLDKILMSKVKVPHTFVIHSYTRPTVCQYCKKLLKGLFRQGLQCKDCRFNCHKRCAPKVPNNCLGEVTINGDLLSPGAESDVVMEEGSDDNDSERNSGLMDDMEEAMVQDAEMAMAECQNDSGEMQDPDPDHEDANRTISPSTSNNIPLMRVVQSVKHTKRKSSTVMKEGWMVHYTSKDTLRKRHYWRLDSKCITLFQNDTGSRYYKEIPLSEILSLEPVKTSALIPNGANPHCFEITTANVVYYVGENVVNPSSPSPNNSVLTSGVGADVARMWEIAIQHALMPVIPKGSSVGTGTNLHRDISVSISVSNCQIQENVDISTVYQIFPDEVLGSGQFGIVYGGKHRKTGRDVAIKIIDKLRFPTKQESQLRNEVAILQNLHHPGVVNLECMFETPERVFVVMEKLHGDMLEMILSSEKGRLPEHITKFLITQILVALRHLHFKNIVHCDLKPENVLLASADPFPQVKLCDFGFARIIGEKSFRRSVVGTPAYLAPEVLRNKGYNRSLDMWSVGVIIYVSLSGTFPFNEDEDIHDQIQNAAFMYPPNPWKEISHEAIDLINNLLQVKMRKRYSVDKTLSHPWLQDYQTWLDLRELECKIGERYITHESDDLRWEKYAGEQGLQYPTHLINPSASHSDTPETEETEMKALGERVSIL

SMILES	inhibition [%]
COc1ccc(-c2coc3ncnc(N)c23)cc1	4.27
Cc1cc(O)cc(C)c1/C=C/c1cncc(-c2nn[nH]n2)c1	1.38
NCc1ccc(-c2nc(-c3ccc(Cl)c(O)c3)c(-c3ccncc3)[nH]2)cc1	0.78
Cc1ccc(C(=O)NC2CCCCC2)cc1-c1ccc(C(=O)NCC2CC2)cc1	1.97
COc1cccc(-n2ncc3c(N/N=C/c4cccc(F)c4)ncnc32)c1	-1.15
[O-][S+]1CCN(Cc2ccc(-c3ccc4ncnc(Nc5ccc(OCc6ccccc6)c(F)c5)c4c3)o2)CC1	2.32
COc1cc2c(cc1Nc1nc(N3CCc4ccccc43)c3cc[nH]c3n1)N(C(=O)CN(C)C)CC2	1.69
COc1cc2ncn(-c3cc(OCc4ccccc4Cl)c(C(N)=O)s3)c2cc1OC	0.01
COc1ccccc1Nc1ncc(-c2ccccc2)o1	4.01
c1cnn2ncc(-c3ccnc(Nc4ccc5c(c4)OCCO5)n3)c2c1	6.99
CS(=O)(=O)CCN(CC#N)Cc1ccc(-c2ccc3ncnc(Nc4ccc(OCc5cccc(F)c5)c(Cl)c4)c3c2)o1	-2.21
CS(=O)(=O)CCNCc1ccc(-c2ccc3ncnc(Nc4ccc(OCc5cccc(F)c5)c(C(F)(F)F)c4)c3c2)o1	4.99
COc1ccc(-c2nn3ncccc3c2-c2ccnc(Nc3ccc(Cl)c(C(F)(F)F)c3)n2)cc1	2.22
CCn1c(-c2nonc2N)nc2ccncc21	1.02
Nc1ncnc2occ(-c3ccc(NC(=O)Nc4cccc(C(F)(F)F)c4)cc3)c12	5.29
CC(C)=Cc1cccc2c1/C(=N/Nc1ccc(S(N)(=O)=O)cc1)C(=O)N2	2.84
Fc1cccc(COc2ccc(Nc3ncnc4cc(-c5ccc[nH]5)sc34)cc2Cl)c1	-0.95

SMILES	inhibition [%]
CCN1CCC(CC(=O)Nc2n[nH]c3nc(-c4cccs4)c(Br)cc23)CC1	-1.83
NC(=O)c1ccc(-c2nc(-c3ccccn3)c(-c3ccc4c(c3)OCO4)[nH]2)cc1	2.47
CCn1c(-c2nonc2N)nc2c(C#CC(C)(C)O)nc(OC[C@@H](N)c3ccccc3)cc21	-0.47
CCn1c(-c2nonc2N)nc2cncc(C(=O)N3CC[C@H](N)C3)c21	4.56
Cc1ccc(NC(=O)c2ccnc(N3CCCC3)c2)cc1-c1ccc(C(=O)NCC2CC2)cc1	3.07
COc1cc(C)c(NC(=O)CN(C)C)cc1Nc1nc(Nc2cccc(F)c2C(N)=O)c2cc[nH]c2n1	2.21
CCn1c(-c2nonc2N)nc2cnc(Oc3cccc(NC(=O)c4ccc(OCCN5CCOCC5)cc4)c3)cc21	2.46
Nc1nc(-c2ccc3c(c2)C(=Cc2cc(Br)c(O)c(Br)c2)C(=O)N3)cs1	-1.69
COc1ccc(-c2ccncc2)cc1C(N)=O	5.51
CC1=C(C(=O)Nc2ccc3[nH]ncc3c2)C(c2ccc(Cl)c(Cl)c2)CC(=O)N1 (stereo unspecified)	0.89
Fc1cccc(COc2ccc(Nc3ncnc4sc(-c5cccs5)cc34)cc2Cl)c1	0.09
CN1CCC(C(=O)Nc2n[nH]c3nnc(-c4ccccc4)cc23)CC1	5.4
Cc1nn(C)c2cc(N(C)c3ccnc(Nc4cccc(S(N)(=O)=O)c4)n3)ccc12	2.29
COC(=O)Nc1nc2cc(Oc3ccc(NC(=O)Nc4cccc(C(=O)O)c4)cc3)ccc2[nH]1	-1.35
CS(=O)(=O)CCNCc1nc(-c2ccc3ncnc(Nc4ccc(F)c(Cl)c4)c3c2)cs1	1.88
CS(=O)(=O)CCNCc1ccc(-c2ccc3ncnc(Nc4ccc(OCc5ccccc5)c(Cl)c4)c3c2)o1	-0.53
COC(=O)Nc1nc2cc(Oc3cccc(NC(=O)Nc4cc(C(F)(F)F)ccc4F)c3)ccc2[nH]1	0.22

biological target: T1, Serine/threonine-protein kinase D1 (Homo sapiens); conditions: at 1 µM

SMILES	inhibition [%]
COc1ccc(-c2coc3ncnc(N)c23)cc1	6.99
Cc1cc(O)cc(C)c1/C=C/c1cncc(-c2nn[nH]n2)c1	4.65
NCc1ccc(-c2nc(-c3ccc(Cl)c(O)c3)c(-c3ccncc3)[nH]2)cc1	2.64
Cc1ccc(C(=O)NC2CCCCC2)cc1-c1ccc(C(=O)NCC2CC2)cc1	2.69
COc1cccc(-n2ncc3c(N/N=C/c4cccc(F)c4)ncnc32)c1	0.28
[O-][S+]1CCN(Cc2ccc(-c3ccc4ncnc(Nc5ccc(OCc6ccccc6)c(F)c5)c4c3)o2)CC1	4.27
COc1cc2c(cc1Nc1nc(N3CCc4ccccc43)c3cc[nH]c3n1)N(C(=O)CN(C)C)CC2	3.76
COc1cc2ncn(-c3cc(OCc4ccccc4Cl)c(C(N)=O)s3)c2cc1OC	0.57
COc1ccccc1Nc1ncc(-c2ccccc2)o1	5.46
c1cnn2ncc(-c3ccnc(Nc4ccc5c(c4)OCCO5)n3)c2c1	45.1
CS(=O)(=O)CCN(CC#N)Cc1ccc(-c2ccc3ncnc(Nc4ccc(OCc5cccc(F)c5)c(Cl)c4)c3c2)o1	-3.04
CS(=O)(=O)CCNCc1ccc(-c2ccc3ncnc(Nc4ccc(OCc5cccc(F)c5)c(C(F)(F)F)c4)c3c2)o1	3.72
COc1ccc(-c2nn3ncccc3c2-c2ccnc(Nc3ccc(Cl)c(C(F)(F)F)c3)n2)cc1	3.95
CCn1c(-c2nonc2N)nc2ccncc21	3.26
Nc1ncnc2occ(-c3ccc(NC(=O)Nc4cccc(C(F)(F)F)c4)cc3)c12	7.85
CC(C)=Cc1cccc2c1/C(=N/Nc1ccc(S(N)(=O)=O)cc1)C(=O)N2	13.5
Fc1cccc(COc2ccc(Nc3ncnc4cc(-c5ccc[nH]5)sc34)cc2Cl)c1	-1.14

SMILES	inhibition [%]
CCN1CCC(CC(=O)Nc2n[nH]c3nc(-c4cccs4)c(Br)cc23)CC1	-1.4
NC(=O)c1ccc(-c2nc(-c3ccccn3)c(-c3ccc4c(c3)OCO4)[nH]2)cc1	5.43
CCn1c(-c2nonc2N)nc2c(C#CC(C)(C)O)nc(OC[C@@H](N)c3ccccc3)cc21	9.57
CCn1c(-c2nonc2N)nc2cncc(C(=O)N3CC[C@H](N)C3)c21	9.27
Cc1ccc(NC(=O)c2ccnc(N3CCCC3)c2)cc1-c1ccc(C(=O)NCC2CC2)cc1	9.98
COc1cc(C)c(NC(=O)CN(C)C)cc1Nc1nc(Nc2cccc(F)c2C(N)=O)c2cc[nH]c2n1	18.1
CCn1c(-c2nonc2N)nc2cnc(Oc3cccc(NC(=O)c4ccc(OCCN5CCOCC5)cc4)c3)cc21	3.36
Nc1nc(-c2ccc3c(c2)C(=Cc2cc(Br)c(O)c(Br)c2)C(=O)N3)cs1	-1.78
COc1ccc(-c2ccncc2)cc1C(N)=O	15.2
CC1=C(C(=O)Nc2ccc3[nH]ncc3c2)C(c2ccc(Cl)c(Cl)c2)CC(=O)N1 (stereo unspecified)	4.46
Fc1cccc(COc2ccc(Nc3ncnc4sc(-c5cccs5)cc34)cc2Cl)c1	0.23
CN1CCC(C(=O)Nc2n[nH]c3nnc(-c4ccccc4)cc23)CC1	6.32
Cc1nn(C)c2cc(N(C)c3ccnc(Nc4cccc(S(N)(=O)=O)c4)n3)ccc12	4.44
COC(=O)Nc1nc2cc(Oc3ccc(NC(=O)Nc4cccc(C(=O)O)c4)cc3)ccc2[nH]1	-1.96
CS(=O)(=O)CCNCc1nc(-c2ccc3ncnc(Nc4ccc(F)c(Cl)c4)c3c2)cs1	2.6
CS(=O)(=O)CCNCc1ccc(-c2ccc3ncnc(Nc4ccc(OCc5ccccc5)c(Cl)c4)c3c2)o1	0.36
COC(=O)Nc1nc2cc(Oc3cccc(NC(=O)Nc4cc(C(F)(F)F)ccc4F)c3)ccc2[nH]1	1.03
